# According to article PMC5540273 (PLoS ONE, 2017):
# System: T1, PIK4CB
# T1 construct: gene PI4KB
# Conditions: concentration: 1 μM, replicates: in singlicate; n = 1
# 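Further: KINOMEscan kinase panel screen.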
row,Structure (SMILES),%Inh
1,Cl.Cl.NC(CNC(=O)c1cc(Br)c(-c2ccnc3[nH]ccc23)s1)c1ccccc1 (centres unmarked) [GSK1322949],0%
2,Cl.Cl.NCC(NC(=O)c1cc(-c2cccnc2)c(-c2ccnc3[nH]ccc23)s1)c1ccccc1 (centres unmarked) [GSK1323434],0%
3,CC(C)c1nc(-c2ccc(F)c(NS(=O)(=O)c3c(F)cccc3F)c2)c(-c2ccnc(Nc3ccc(N4CCOCC4)nc3)n2)s1 [GSK1804250],0%
4,CC(=O)Nc1cn2nc(Oc3cccc(NC(=O)c4cccc(C(F)(F)F)c4)c3)ccc2n1,0%
5,COc1cc(Nc2nccc(N3CCC(NS(=O)(=O)c4ccc(NC(C)=O)cc4)CC3)n2)cc(OC)c1OC [GSK1379825],9%
6,Cn1cc(-c2cnc(N)c3c(-c4ccc5c(c4)CCN5C(=O)Cc4ccccc4)csc23)cn1 [GSK2593074],100%
7,Cc1ccc(NC(=O)c2ccnc(N3CCCCC3)c2)cc1-c1ccc(C(=O)NCC2CC2)cc1 [GW775610],8%
8,CCn1cnc2c(NCc3ccccc3)ncnc21 [SKF-96418],4%
9,Cc1ccc(NC(=O)c2cccc(N3CCCCC3)c2)cc1-c1ccc(C(=O)NCC2CC2)cc1 [GSK1917008],11%
10,COc1ccc(NC(=O)c2ccoc2)cc1-c1ccc(C(=O)NCC2CC2)cc1 [GW810437],20%
11,COc1cccc(CC(=O)N2CCc3cc(-c4cn(C)c5ncnc(N)c45)ccc32)c1 [GSK2608899],0%
12,CN1CCN(Cc2ccc(NC(=O)Nc3ccc(N(C)c4ccnc(Nc5ccc(CS(C)(=O)=O)cc5)n4)cc3)cc2)CC1.Cl [GW827654],30%
13,c1ccc(Oc2ccc(Nc3ccnc4cc(-c5ccc(CN6CCCCC6)o5)ccc34)cc2)nc1 [GW567143],0%
14,CN(c1ccc(F)c(NC(=O)c2cccc(OC(C)(C)C#N)c2Cl)c1)c1ccc2nc(NC(=O)C3CC3)sc2n1,0%
15,CCOc1nccc(-c2c(-c3ccc(F)cc3)ncn2C2CCNCC2)n1 [SB-249175],3%
16,CN(C)CCNS(=O)(=O)c1ccc(-c2ccnc3[nH]ccc23)cc1 [GSK977620],0%
17,CC(C)(C)c1ccc(C(=O)Nc2cn3cc(-n4ccnc4)ccc3n2)cc1,2%
18,Cn1cc(-c2ccc3c(c2)CCN3C(=O)Cc2cc(F)cc(F)c2F)c2c(N)ncnc21 [GSK2634140],0%
19,O=C(Nc1n[nH]c2nc(-c3ccccc3)ccc12)C1CC1 [SB-708999],0%

row,Structure (SMILES),%Inh
1,O=C(Nc1n[nH]c2nc(-c3cccc(O)c3)ccc12)C1CC1 [SB-711805],12%
2,CN(C)CCOc1ccc(-c2cc(-c3ccc(Cl)c(O)c3)c(-c3ccncc3)[nH]2)cc1.Cl.Cl [SB-684387],26%
3,Cc1cc(-c2c(-c3ccc(F)cc3)ncn2CCCN2CCOCC2)nc(N)n1 [SB-222517],46%
4,CC(C)NCC(Cc1ccccc1)NC(=O)c1cc(Br)c(-c2ccnc3[nH]ccc23)s1.Cl.Cl (centres unmarked) [GSK1383281],0%
5,CNc1nccc(-c2ccc3c(N)n[nH]c3c2)n1 [GSK2206003],0%
6,O=C(Nc1n[nH]c2nc(-c3ccccc3O)ccc12)C1CC1 [SB-711880],24%
7,O=C1NC(=O)C(c2ccccc2Cl)=C1Nc1cccc(Cl)c1 [SB-342409],0%
8,Cc1nn2c(=O)cc(N3CCO[C@H](C)C3)nc2n1Cc1cccc(Cl)c1Cl [GSK2373693],11%
9,CCNc1nccc(-c2c(-c3ccc(F)cc3)ncn2C2CCN(C)CC2)n1,0%
10,COC(=O)Nc1nc2ccc(Oc3ccc(CC(=O)Nc4cc(C(F)(F)F)ccc4F)cc3)cc2[nH]1 [GW680903],0%
11,N#Cc1cnc2cc(-c3cnc(CNCCN4CCOCC4)s3)ccc2c1Nc1ccc(Oc2ccccc2)cc1 [GW664114],11%
12,COc1cccc(C2=C(Nc3cccc(O)c3)C(=O)NC2=O)c1 [SB-390771],10%
13,O=C(Nc1n[nH]c2cc(-c3cccs3)ccc12)C1CC1 [SB-731284],0%
14,Cc1ccc(O)cc1Nc1ccnc2ccc(C(C)(C)C)cc12 [GW856805],47%
15,Nc1cccc(-c2ccc3c(N)n[nH]c3c2)c1 [GSK2193613],0%
16,Fc1cc(Cl)ccc1Nc1ccnc2cc(-c3ccc(CN4CCOCC4)o3)ccc12 [GW560109],16%
17,Nc1ncc(-c2ccc3nccc(-c4ccncc4)c3c2)cc1S(=O)(=O)N1CCCCC1 [GSK1693850],95.9%
18,Nc1ncnc2scc(-c3ccc(NC(=O)Cc4cc(F)ccc4F)cc3)c12.O=C(O)C(F)(F)F [SB-731254-M],22%

# System: PIKFYVE
# Conditions: concentration: 1 μM, replicates: in singlicate; n = 1
row,Structure (SMILES),%Inh
1,Cl.Cl.NC(CNC(=O)c1cc(Br)c(-c2ccnc3[nH]ccc23)s1)c1ccccc1 (centres unmarked) [GSK1322949],0%
2,Cl.Cl.NCC(NC(=O)c1cc(-c2cccnc2)c(-c2ccnc3[nH]ccc23)s1)c1ccccc1 (centres unmarked) [GSK1323434],59%
3,CC(C)c1nc(-c2ccc(F)c(NS(=O)(=O)c3c(F)cccc3F)c2)c(-c2ccnc(Nc3ccc(N4CCOCC4)nc3)n2)s1 [GSK1804250],66%
4,CC(=O)Nc1cn2nc(Oc3cccc(NC(=O)c4cccc(C(F)(F)F)c4)c3)ccc2n1,0%
5,COc1cc(Nc2nccc(N3CCC(NS(=O)(=O)c4ccc(NC(C)=O)cc4)CC3)n2)cc(OC)c1OC [GSK1379825],82%
6,Cn1cc(-c2cnc(N)c3c(-c4ccc5c(c4)CCN5C(=O)Cc4ccccc4)csc23)cn1 [GSK2593074],0%
7,Cc1ccc(NC(=O)c2ccnc(N3CCCCC3)c2)cc1-c1ccc(C(=O)NCC2CC2)cc1 [GW775610],24%
8,CCn1cnc2c(NCc3ccccc3)ncnc21 [SKF-96418],23%
9,Cc1ccc(NC(=O)c2cccc(N3CCCCC3)c2)cc1-c1ccc(C(=O)NCC2CC2)cc1 [GSK1917008],0%
10,COc1ccc(NC(=O)c2ccoc2)cc1-c1ccc(C(=O)NCC2CC2)cc1 [GW810437],31%
11,COc1cccc(CC(=O)N2CCc3cc(-c4cn(C)c5ncnc(N)c45)ccc32)c1 [GSK2608899],0%
12,CN1CCN(Cc2ccc(NC(=O)Nc3ccc(N(C)c4ccnc(Nc5ccc(CS(C)(=O)=O)cc5)n4)cc3)cc2)CC1.Cl [GW827654],7%
13,c1ccc(Oc2ccc(Nc3ccnc4cc(-c5ccc(CN6CCCCC6)o5)ccc34)cc2)nc1 [GW567143],0%
14,CN(c1ccc(F)c(NC(=O)c2cccc(OC(C)(C)C#N)c2Cl)c1)c1ccc2nc(NC(=O)C3CC3)sc2n1,50%
15,CCOc1nccc(-c2c(-c3ccc(F)cc3)ncn2C2CCNCC2)n1 [SB-249175],7%
16,CN(C)CCNS(=O)(=O)c1ccc(-c2ccnc3[nH]ccc23)cc1 [GSK977620],0%
17,CC(C)(C)c1ccc(C(=O)Nc2cn3cc(-n4ccnc4)ccc3n2)cc1,5%
18,Cn1cc(-c2ccc3c(c2)CCN3C(=O)Cc2cc(F)cc(F)c2F)c2c(N)ncnc21 [GSK2634140],0%
19,O=C(Nc1n[nH]c2nc(-c3ccccc3)ccc12)C1CC1 [SB-708999],28%

row,Structure (SMILES),%Inh
1,O=C(Nc1n[nH]c2nc(-c3cccc(O)c3)ccc12)C1CC1 [SB-711805],15%
2,CN(C)CCOc1ccc(-c2cc(-c3ccc(Cl)c(O)c3)c(-c3ccncc3)[nH]2)cc1.Cl.Cl [SB-684387],45%
3,Cc1cc(-c2c(-c3ccc(F)cc3)ncn2CCCN2CCOCC2)nc(N)n1 [SB-222517],0%
4,CC(C)NCC(Cc1ccccc1)NC(=O)c1cc(Br)c(-c2ccnc3[nH]ccc23)s1.Cl.Cl (centres unmarked) [GSK1383281],0%
5,CNc1nccc(-c2ccc3c(N)n[nH]c3c2)n1 [GSK2206003],0%
6,O=C(Nc1n[nH]c2nc(-c3ccccc3O)ccc12)C1CC1 [SB-711880],30%
7,O=C1NC(=O)C(c2ccccc2Cl)=C1Nc1cccc(Cl)c1 [SB-342409],0%
8,Cc1nn2c(=O)cc(N3CCO[C@H](C)C3)nc2n1Cc1cccc(Cl)c1Cl [GSK2373693],8%
9,CCNc1nccc(-c2c(-c3ccc(F)cc3)ncn2C2CCN(C)CC2)n1,0%
10,COC(=O)Nc1nc2ccc(Oc3ccc(CC(=O)Nc4cc(C(F)(F)F)ccc4F)cc3)cc2[nH]1 [GW680903],5%
11,N#Cc1cnc2cc(-c3cnc(CNCCN4CCOCC4)s3)ccc2c1Nc1ccc(Oc2ccccc2)cc1 [GW664114],100%
12,COc1cccc(C2=C(Nc3cccc(O)c3)C(=O)NC2=O)c1 [SB-390771],0%
13,O=C(Nc1n[nH]c2cc(-c3cccs3)ccc12)C1CC1 [SB-731284],9%
14,Cc1ccc(O)cc1Nc1ccnc2ccc(C(C)(C)C)cc12 [GW856805],18%
15,Nc1cccc(-c2ccc3c(N)n[nH]c3c2)c1 [GSK2193613],0%
16,Fc1cc(Cl)ccc1Nc1ccnc2cc(-c3ccc(CN4CCOCC4)o3)ccc12 [GW560109],5%
17,Nc1ncc(-c2ccc3nccc(-c4ccncc4)c3c2)cc1S(=O)(=O)N1CCCCC1 [GSK1693850],0%
18,Nc1ncnc2scc(-c3ccc(NC(=O)Cc4cc(F)ccc4F)cc3)c12.O=C(O)C(F)(F)F [SB-731254-M],0%
